Experimental data from the supplement of paper PMC12645437, “Orthogonal IMiD-Degron Pairs Induce Selective Protein Degradation in Cells” (ACS Chemical Biology, 2025).
The full ranking holds about 8,300 sequences; the median of “log2 fold change of degron read counts, EGFP-low vs EGFP+ sorted cells (limma voom), compound-induced degradation” is about -1.1, and the highest 2% start at about 3.2. Many of the other results were omitted from the sample, so the highest values are more common in it than they were.

T1: CRBN, Q96SW2
T1 chain: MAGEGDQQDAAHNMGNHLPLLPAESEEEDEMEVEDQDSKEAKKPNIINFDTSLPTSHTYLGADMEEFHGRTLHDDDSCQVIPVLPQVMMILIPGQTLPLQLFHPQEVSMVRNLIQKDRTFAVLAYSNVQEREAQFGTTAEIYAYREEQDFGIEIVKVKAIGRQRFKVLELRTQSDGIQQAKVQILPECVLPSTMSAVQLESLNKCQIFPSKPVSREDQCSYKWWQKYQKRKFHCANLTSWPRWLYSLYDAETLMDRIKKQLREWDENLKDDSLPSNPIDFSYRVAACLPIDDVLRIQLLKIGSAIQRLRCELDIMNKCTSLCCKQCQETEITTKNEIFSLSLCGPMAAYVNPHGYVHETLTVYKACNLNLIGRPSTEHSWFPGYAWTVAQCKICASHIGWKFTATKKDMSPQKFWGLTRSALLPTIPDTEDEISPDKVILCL

B1: 46F_47S_49D_50V_52G_53A_54I_55F_67L_, Q9UKT9 (peptide)
chain: FSCDVCGAIFTQKGNLLRHIKL
B2: 46F_47C_49E_50I_52G_53R_54E_55F_67L_, Q9UKT9 (peptide)
chain: FCCEICGREFTQKGNLLRHIKL
B3: 46F_47N_49P_50I_52G_53R_54D_55F_67L_, Q9UKT9 (peptide)
chain: FNCPICGRDFTQKGNLLRHIKL
B4: 46F_47S_49S_50V_52G_53H_54Q_55F_67L_, Q9UKT9 (peptide)
chain: FSCSVCGHQFTQKGNLLRHIKL
B5: 46L_47C_49E_50I_52G_53F_54E_55C_67L_, Q9UKT9 (peptide)
chain: LCCEICGFECTQKGNLLRHIKL
B6: 46F_47H_49N_50Q_52G_53A_54K_55F_67L_, Q9UKT9 (peptide)
chain: FHCNQCGAKFTQKGNLLRHIKL
B7: 46F_47L_49D_50V_52G_53A_54A_55F_67L_, Q9UKT9 (peptide)
chain: FLCDVCGAAFTQKGNLLRHIKL
B8: 46F_47F_49E_50I_52G_53R_54C_55F_67L_, Q9UKT9 (peptide)
chain: FFCEICGRCFTQKGNLLRHIKL
B9: 46L_47E_49P_50I_52G_53F_54A_55C_67L_, Q9UKT9 (peptide)
chain: LECPICGFACTQKGNLLRHIKL
B10: 46L_47T_49P_50I_52G_53F_54A_55C_67L_, Q9UKT9 (peptide)
chain: LTCPICGFACTQKGNLLRHIKL
B11: 46L_47C_49P_50I_52G_53F_54A_55C_67L_, Q9UKT9 (peptide)
chain: LCCPICGFACTQKGNLLRHIKL
B12: 46L_47A_49P_50I_52G_53F_54A_55C_67L_, Q9UKT9 (peptide)
chain: LACPICGFACTQKGNLLRHIKL
B13: 46L_47D_49P_50I_52G_53F_54A_55C_67L_, Q9UKT9 (peptide)
chain: LDCPICGFACTQKGNLLRHIKL
B14: 46L_47N_49P_50I_52G_53F_54A_55C_67L_, Q9UKT9 (peptide)
chain: LNCPICGFACTQKGNLLRHIKL
B15: 46L_47F_49P_50I_52G_53F_54A_55C_67L_, Q9UKT9 (peptide)
chain: LFCPICGFACTQKGNLLRHIKL
B16: 46L_47V_49P_50I_52G_53F_54A_55C_67L_, Q9UKT9 (peptide)
chain: LVCPICGFACTQKGNLLRHIKL
B17: 46L_47K_49P_50I_52G_53F_54A_55C_67L_, Q9UKT9 (peptide)
chain: LKCPICGFACTQKGNLLRHIKL
B18: 46L_47R_49P_50I_52G_53F_54A_55C_67L_, Q9UKT9 (peptide)
chain: LRCPICGFACTQKGNLLRHIKL
B19: 46L_47S_49P_50I_52G_53F_54A_55C_67L_, Q9UKT9 (peptide)
chain: LSCPICGFACTQKGNLLRHIKL
B20: 46L_47Y_49P_50I_52G_53F_54A_55C_67L_, Q9UKT9 (peptide)
chain: LYCPICGFACTQKGNLLRHIKL

Target: T1, CRBN, Q96SW2
Assay: log2 fold change of degron read counts, EGFP-low vs EGFP+ sorted cells (limma voom), compound-induced degradation; higher = more compound-induced degradation of the degron-EGFP fusion; degrons are variants of IKZF1/3 zinc finger 2; compound dose not given here
Conditions: Jurkat, 18 h
[1] = compound: compound 19 (5-tert-butyl-thalidomide)
[2] = compound: compound 22 (5-morpholino-thalidomide)
[3] = compound: compound 33 (diphenyl IMiD analogue)
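Also: pooled lentiviral library of zinc finger degron-EGFP fusions in mCherry-positive Jurkat cells, FACS-sorted after compound exposure, with degron abundance counted by next-generation sequencing.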

Sequence | log2 fold change of degron read counts [1] | log2 fold change of degron read counts [2] | log2 fold change of degron read counts [3] | log2 fold change of degron read counts (compound: thalidomide)
B1 | -0.277 | -1.23 | -0.103 | -1.43
B2 | -2.44 | -2.4 | -1.78 | -1.56
B3 | -1.89 | -1.85 | -1.07 | -1.09
B4 | -2.44 | -3.11 | -2.86 | -2.7
B5 | -0.329 | -0.269 | -0.566 | 0.603
B6 | -1.43 | -1.66 | -2.35 | -1.73
B7 | -0.47 | -1.3 | 0.2 | -0.799
B8 | 0.787 | 0.568 | 0.232 | -0.767
B9 | 1.75 | -0.131 | 2.17 | 3.17
B10 | 2.49 | 3.12 | 2.65 | 3.02
B11 | 2.49 | 2.68 | 2.8 | 2.77
B12 | 3.6 | 2.95 | 2.05 | 2.43
B13 | 0.373 | -0.371 | 0.648 | 1.61
B14 | 2.3 | 1.32 | 1.06 | 1.78
B15 | 3.05 | 3.52 | 2.44 | 1.94
B16 | 1.96 | 3.25 | 2.26 | 3.56
B17 | 1.2 | -0.283 | -0.872 | 1.19
B18 | 2.16 | 2.14 | 2.39 | 2.57
B19 | 2.81 | 2.91 | 2.59 | 2.54
B20 | 2.98 | 3.33 | 2.6 | 1.77
